Outcome data for 26 compounds are collected here from PubChem BioAssay (EPA / NIEHS).

Each structure is given as a SMILES string. Inconclusive results are not listed. Active and inactive are the calls of the source. The calls were made as follows: active = hit-call score of the fitted dose curve at least 0.9, where 1 is the maximum; inactive = score below 0.9.

Read-out in this assay: Cytochrome P450 2C9 (Homo sapiens) (UniProt P11712)
The assay can be described thus: CLD_CYP2C9_48hr: CellzDirect (CLD) Gene Expression Assay for xenobiotic metabolism (CYP2C9) at 48 hours (AID 2283701). Here is the method: CLD_48hr is a cell-based, multiplexed-readout assay that uses hepatocyte, a human liver primary cell, with measurements taken at 48 hours after chemical dosing in a 96-well plate.CLD_CYP2C9_48hr is one of 16 assay component(s) measured or calculated from the CLD_48hr assay. It is designed to make measurements of mRNA induction, a form of inducible reporter, as detected with chemiluminescence signals by Quantitative Nuclease Protection Assay (qNPA) technology.Data from the assay component CLD_CYP2C9_48hr was analyzed at the endpoint, CLD_CYP2C9_48hr, in the positive analysis fitting direction relative to DMSO as the negative control and baseline of activity. Using a type of inducible reporter, gain-of-signal activity can be used to understand changes in the reporter gene as they relate to the gene CYP2C9. Furthermore, this assay endpoint can be referred to as a primary readout. To generalize the intended target to other relatable targets, this assay endpoint is annotated to the cyp intended target family, where subfamily is xenobiotic metabolism.
Human hepatocyte cultures were treated daily for two consecutive days with fresh dosing solutions containing appropriate concentrations of the 320 ToxCast chemicals (chemical identities were blinded to CellzDirect and other ToxCast collaborators), vehicle control (0.2% DMSO), and positive control inducers as summarized in Table 1. Due to the large number of treatment groups and chemicals examined, the ToxCast chemicals were divided into two groups (spanning two independent cultures of hepatocytes from separate donor preparations (Hu778: ToxCast plates 1 and 2; Hu776: ToxCast plates 3 and 4). Each preparation of human hepatocyte cultures was treated with respective vehicle control, medium only control, set of six positive controls/reference chemicals for the five hepatic receptor pathways, and a subset of eight of the ToxCast chemicals (indoxacarb, pyrithiobac-sodium, norflurazon, cyhalofop-butyl, methomyl, thiram, acetochlor, and propiconazole). These replicate data, coupled with internal replicates designed within the blinded ToxCast chemical library, provided additional data to evaluate interindividual differences between hepatocyte preparations and their potential impact on chemical profiles.Cell morphology and integrity were evaluated using phase-contrast microscopy as an indicator of hepatocyte cell health (Tyson & Green, 1987). Cultures for each treatment group (i.e., media, vehicle [0.2% DMSO], positive control inducers [multiple concentrations], and the ToxCast chemicals [multiple concentrations]) were observed and cell morphology was assessed relative to vehicle control cultures at each harvest time point (0, 6, 24, or 48 h). […] Images were evaluated at the conclusion of the study to assess changes in cell integrity and account for the effects of chemical exposure on uncharacteristic changes in concentration-dependent gene expression profiles. The results from these determinations of apparent cytotoxicity were annotated (yes/no) alongside the corresponding qNPA data for reference.At the conclusion of each treatment period, hepatocyte cultures (96-well) were washed with 1 volume of HBSS, lysed by addition of 25 ul ArrayPlate lysis buffer (HTG, Tucson, AZ), and 70 ul/well of Denaturation Oil, denatured by incubation at 95C for 10 min, and frozen at approximately -70C until analysis by nuclease protection assay (qNPA) (Roberts et al., 2007). For qNPA analysis, cell lysates were thawed at 50C for approximately 30 min, qNPA probes were added, and samples were incubated at 95C for 10 min to begin the detection process by denaturing the target RNA, dissociating the duplexes and secondary structure hybridization. At the conclusion of the hybridization period, S1 nuclease reagent was added to each sample to digest all nonprotected nucleotides at 50C for 60-90 min. […]
As to `Cc1cc(C)nc(NC(=O)NS(=O)(=O)c2ccccc2C(=O)OC2COC2)n1`, the call was inactive.
The entry for `O=[N+]([O-])c1c(Cl)c(Cl)c(Cl)c(Cl)c1Cl` is “inactive”.
With `Cc1[nH]c(=O)n(C(C)(C)C)c(=O)c1Cl`, the compound was called inactive.
On to `CCOC1Oc2ccc(OS(C)(=O)=O)cc2C1(C)C` (stereo unspecified), for which the compound was called inactive.
Regarding `C#CCN1C(=O)COc2cc(F)c(N3C(=O)C4=C(CCCC4)C3=O)cc21`, the compound was called inactive.
With `CN1CSC(=S)N(C)C1` the entry was “inactive”; with `N#CN`, “inactive”.
As for `CC(C)OC(=O)Nc1cccc(Cl)c1`, the outcome was inactive.
Take `CC(C)(C)C(O)/C(=C\c1ccc(Cl)cc1Cl)n1cncn1` (stereo unspecified): the compound was classed as inactive.
Take `COC(=O)c1ccccc1CS(=O)(=O)NC(=O)Nc1nc(OC)cc(OC)n1`: the compound was classed as inactive.
With `COP(=O)(OC)OC=C(Cl)Cl` the entry was “inactive”.
With `COC(=O)c1ccccc1S(=O)(=O)NC(=O)N(C)c1nc(C)nc(OC)n1` the entry was “inactive”; with `CCC(C)(C)C(=O)OC1=C(c2ccc(Cl)cc2Cl)C(=O)OC12CCCCC2`, “inactive”.
The entry for `C[C@H]1[C@H](c2ccc(Cl)cc2)SC(=O)N1C(=O)NC1CCCCC1` is “inactive”; for `CC(C)(C)C(O)C(Oc1ccc(Cl)cc1)n1cncn1` (stereo unspecified) it is “inactive”; for `CCc1ccc(C(=O)NN(C(=O)c2cc(C)cc(C)c2)C(C)(C)C)cc1` it is “inactive”.
Take `CCCN(CCC)c1c([N+](=O)[O-])cc(C(F)(F)F)cc1[N+](=O)[O-]`: the outcome was inactive.
The entry for `COP(=S)(OC)Oc1ccc([N+](=O)[O-])cc1` is “inactive”.
With `CCOc1nc(NC)nc(NC(=O)NS(=O)(=O)c2ccccc2C(=O)OC)n1` the entry was “inactive”.
With `COc1cc(OC)nc(NC(=O)NS(=O)(=O)c2cc(NC=O)ccc2C(=O)N(C)C)n1` the entry was “inactive”; with `Clc1ccccc1-c1nnc(-c2ccccc2Cl)nn1`, “inactive”.
For the compound `O=C(O)CCCOc1ccc(Cl)cc1Cl`, the outcome was inactive.
As for `ClC1C(Cl)C(Cl)C(Cl)C(Cl)C1Cl` (stereo unspecified), the result was inactive.
With `CCC(C)(NC(=O)c1cc(Cl)c(C)c(Cl)c1)C(=O)CCl` (stereo unspecified) the entry was “inactive”.
Regarding `CNC(=O)Oc1ccccc1OC(C)C`, the call was inactive.
As for `CC1(C)C(C=C(Cl)Cl)C1C(=O)OC(C#N)c1ccc(F)c(Oc2ccccc2)c1` (stereo unspecified), the compound was called inactive.
